# Source: paper PMC9911399, “Two distinct binding modes provide the RNA-binding protein RbFox with extraordinary sequence specificity”
# Changes are numbered by the printed parent chain; changes in the protein carry UniProt numbers. In all, about 16,000 sequences were measured (“ka relative to ugcaugu”: median about 0.0091, highest 2% from about 0.032 on). The sample holds the highest values, similar sequences and a random draw of the others, so the mix is not that of the screen.
# T1: RBFOX1 RRM (Homo sapiens, UniProt Q9NWB1 109-208)
# T1 sequence: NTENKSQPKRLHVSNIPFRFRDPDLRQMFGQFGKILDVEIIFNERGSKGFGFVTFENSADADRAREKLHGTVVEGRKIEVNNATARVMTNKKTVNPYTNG
# B1: CCUCACG (DNA:RNA)
# RNA: GGGAGACCGGAAUUCAGAUUGUCCCCUCACGUUAAAUCCCGUCGUAGCCACCA
# DNA 1: CAATCTGAATTCCGGTCTCCC
# DNA 2: TGGTGGCTACGACGGGATT
# B2: CAAGGGU (DNA:RNA)
# RNA: B1 RNA with C26A, U27A, C28G, A29G, C30G, G31U
# DNA 1: CAATCTGAATTCCGGTCTCCC
# DNA 2: TGGTGGCTACGACGGGATT
# B3: UCCUUGA (DNA:RNA)
# RNA: B1 RNA with C25U, U27C, C28U, A29U, C30G, G31A
# DNA 1: CAATCTGAATTCCGGTCTCCC
# DNA 2: TGGTGGCTACGACGGGATT
# B4: UUGUUGA (DNA:RNA)
# RNA: GGGAGACCGGAAUUCAGAUUGUCCUUGUUGAUUAAAUCCCGUCGUAGCCACCA
# DNA 1: CAATCTGAATTCCGGTCTCCC
# DNA 2: TGGTGGCTACGACGGGATT
# B5: UUGAUUC (DNA:RNA)
# RNA: B4 RNA with U28A, G30U, A31C
# DNA 1: CAATCTGAATTCCGGTCTCCC
# DNA 2: TGGTGGCTACGACGGGATT
# B6: UUGAGAG (DNA:RNA)
# RNA: B4 RNA with U28A, U29G, G30A, A31G
# DNA 1: CAATCTGAATTCCGGTCTCCC
# DNA 2: TGGTGGCTACGACGGGATT
# B7: UUCUGAA (DNA:RNA)
# RNA: B4 RNA with G27C, U29G, G30A
# DNA 1: CAATCTGAATTCCGGTCTCCC
# DNA 2: TGGTGGCTACGACGGGATT
# B8: UUGAUGA (DNA:RNA)
# RNA: B4 RNA with U28A
# DNA 1: CAATCTGAATTCCGGTCTCCC
# DNA 2: TGGTGGCTACGACGGGATT
# B9: UUUCUGA (DNA:RNA)
# RNA: B4 RNA with G27U, U28C
# DNA 1: CAATCTGAATTCCGGTCTCCC
# DNA 2: TGGTGGCTACGACGGGATT
# B10: UUGAGUG (DNA:RNA)
# RNA: B4 RNA with U28A, U29G, G30U, A31G
# DNA 1: CAATCTGAATTCCGGTCTCCC
# DNA 2: TGGTGGCTACGACGGGATT
# B11: UUGAUCC (DNA:RNA)
# RNA: B4 RNA with U28A, G30C, A31C
# DNA 1: CAATCTGAATTCCGGTCTCCC
# DNA 2: TGGTGGCTACGACGGGATT
# B12: UUGAUUG (DNA:RNA)
# RNA: B4 RNA with U28A, G30U, A31G
# DNA 1: CAATCTGAATTCCGGTCTCCC
# DNA 2: TGGTGGCTACGACGGGATT
# B13: UUGAGUC (DNA:RNA)
# RNA: B4 RNA with U28A, U29G, G30U, A31C
# DNA 1: CAATCTGAATTCCGGTCTCCC
# DNA 2: TGGTGGCTACGACGGGATT
# B14: UUUCAGA (DNA:RNA)
# RNA: B4 RNA with G27U, U28C, U29A
# DNA 1: CAATCTGAATTCCGGTCTCCC
# DNA 2: TGGTGGCTACGACGGGATT
# B15: UCUCAAG (DNA:RNA)
# RNA: B1 RNA with C25U, C30A
# DNA 1: CAATCTGAATTCCGGTCTCCC
# DNA 2: TGGTGGCTACGACGGGATT
# B16: UCUUGAA (DNA:RNA)
# RNA: B4 RNA with U26C, G27U, U29G, G30A
# DNA 1: CAATCTGAATTCCGGTCTCCC
# DNA 2: TGGTGGCTACGACGGGATT
# B17: CUGUACU (DNA:RNA)
# RNA: B1 RNA with C26U, U27G, C28U, G31U
# DNA 1: CAATCTGAATTCCGGTCTCCC
# DNA 2: TGGTGGCTACGACGGGATT
# B18: UAUUACG (DNA:RNA)
# RNA: B1 RNA with C25U, C26A, C28U
# DNA 1: CAATCTGAATTCCGGTCTCCC
# DNA 2: TGGTGGCTACGACGGGATT
# B19: ACCUGUG (DNA:RNA)
# RNA: B1 RNA with C25A, U27C, C28U, A29G, C30U
# DNA 1: CAATCTGAATTCCGGTCTCCC
# DNA 2: TGGTGGCTACGACGGGATT
# B20: GAUAUAG (DNA:RNA)
# RNA: B1 RNA with C25G, C26A, C28A, A29U, C30A
# DNA 1: CAATCTGAATTCCGGTCTCCC
# DNA 2: TGGTGGCTACGACGGGATT
# B21: CUUAACU (DNA:RNA)
# RNA: B1 RNA with C26U, C28A, G31U
# DNA 1: CAATCTGAATTCCGGTCTCCC
# DNA 2: TGGTGGCTACGACGGGATT
# B22: AAGGGCU (DNA:RNA)
# RNA: B1 RNA with C25A, C26A, U27G, C28G, A29G, G31U
# DNA 1: CAATCTGAATTCCGGTCTCCC
# DNA 2: TGGTGGCTACGACGGGATT
# B23: UUGAAUC (DNA:RNA)
# RNA: B4 RNA with U28A, U29A, G30U, A31C
# DNA 1: CAATCTGAATTCCGGTCTCCC
# DNA 2: TGGTGGCTACGACGGGATT
# B24: UUGAAUG (DNA:RNA)
# RNA: B4 RNA with U28A, U29A, G30U, A31G
# DNA 1: CAATCTGAATTCCGGTCTCCC
# DNA 2: TGGTGGCTACGACGGGATT
# B25: UUAAAUG (DNA:RNA)
# RNA: B1 RNA with C25U, C26U, U27A, C28A, C30U
# DNA 1: CAATCTGAATTCCGGTCTCCC
# DNA 2: TGGTGGCTACGACGGGATT
# B26: GCUUGAU (DNA:RNA)
# RNA: B1 RNA with C25G, C28U, A29G, C30A, G31U
# DNA 1: CAATCTGAATTCCGGTCTCCC
# DNA 2: TGGTGGCTACGACGGGATT
# B27: UACUGGA (DNA:RNA)
# RNA: B4 RNA with U26A, G27C, U29G
# DNA 1: CAATCTGAATTCCGGTCTCCC
# DNA 2: TGGTGGCTACGACGGGATT
# B28: UCGUGAG (DNA:RNA)
# RNA: B4 RNA with U26C, U29G, G30A, A31G
# DNA 1: CAATCTGAATTCCGGTCTCCC
# DNA 2: TGGTGGCTACGACGGGATT
# B29: UGUGGCC (DNA:RNA)
# RNA: B1 RNA with C25U, C26G, C28G, A29G, G31C
# DNA 1: CAATCTGAATTCCGGTCTCCC
# DNA 2: TGGTGGCTACGACGGGATT
# B30: UGGCCUC (DNA:RNA)
# RNA: B4 RNA with U26G, U28C, U29C, G30U, A31C
# DNA 1: CAATCTGAATTCCGGTCTCCC
# DNA 2: TGGTGGCTACGACGGGATT
# B31: UGGCCGA (DNA:RNA)
# RNA: B4 RNA with U26G, U28C, U29C
# DNA 1: CAATCTGAATTCCGGTCTCCC
# DNA 2: TGGTGGCTACGACGGGATT
# B32: UGGCCGC (DNA:RNA)
# RNA: B4 RNA with U26G, U28C, U29C, A31C
# DNA 1: CAATCTGAATTCCGGTCTCCC
# DNA 2: TGGTGGCTACGACGGGATT
# B33: UGGCCUG (DNA:RNA)
# RNA: B1 RNA with C25U, C26G, U27G, A29C, C30U
# DNA 1: CAATCTGAATTCCGGTCTCCC
# DNA 2: TGGTGGCTACGACGGGATT
# B34: UGGCCGG (DNA:RNA)
# RNA: B4 RNA with U26G, U28C, U29C, A31G
# DNA 1: CAATCTGAATTCCGGTCTCCC
# DNA 2: TGGTGGCTACGACGGGATT
# Biological target: T1, RBFOX1 RRM
# Assay: EMSA; HiTS-Eq, 1 nM pool, 10 min; buffer printed only for the single-RNA assays: 10 mM Tris pH 7.5, 150 mM NaCl, 3.4 mM EDTA, 0.001% NP-40, 30 C
# Details: tags: His6 N-terminal (pET28a); label: 5' 32P
# In short: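 Purified RbFox RRM, wild type or mutant, was incubated for 10 min in 50 µL with 1 nM of a 5′-radiolabelled RNA pool carrying 7 randomized nucleotides, whose flanks were annealed to DNA oligonucleotides, over a series of increasing protein concentrations. Unbound RNA was resolved on 8% native PAGE, cut out, reverse-transcribed, barcoded by PCR and sequenced on an Illumina HiSeq 2500. Relative association constants were derived from changes in read counts for each RNA species versus the control reaction and normalised to the cognate motif.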
row,Binder,binding signal
1,B1,0.00492 KA relative to UGCAUGU
2,B2,0.00279 KA relative to UGCAUGU
3,B3,0.0113 KA relative to UGCAUGU
4,B4,0.0329 KA relative to UGCAUGU
5,B5,0.0169 KA relative to UGCAUGU
6,B6,0.0165 KA relative to UGCAUGU
7,B7,0.0233 KA relative to UGCAUGU
8,B8,0.0228 KA relative to UGCAUGU
9,B9,0.0328 KA relative to UGCAUGU
10,B10,0.0333 KA relative to UGCAUGU
11,B11,0.0141 KA relative to UGCAUGU
12,B12,0.0356 KA relative to UGCAUGU
13,B13,0.0173 KA relative to UGCAUGU
14,B14,0.0123 KA relative to UGCAUGU
15,B15,0.00583 KA relative to UGCAUGU
16,B16,0.0145 KA relative to UGCAUGU
17,B17,0.00801 KA relative to UGCAUGU

row,Binder,binding signal
1,B18,0.0123 KA relative to UGCAUGU
2,B19,0.00788 KA relative to UGCAUGU
3,B20,0.0101 KA relative to UGCAUGU
4,B21,0.0019 KA relative to UGCAUGU
5,B22,0.0102 KA relative to UGCAUGU
6,B23,0.0179 KA relative to UGCAUGU
7,B24,0.037 KA relative to UGCAUGU
8,B25,0.0123 KA relative to UGCAUGU
9,B26,0.0264 KA relative to UGCAUGU
10,B27,0.00358 KA relative to UGCAUGU
11,B28,0.00953 KA relative to UGCAUGU
12,B29,0.0234 KA relative to UGCAUGU
13,B30,0.0279 KA relative to UGCAUGU
14,B31,0.0244 KA relative to UGCAUGU
15,B32,0.0225 KA relative to UGCAUGU
16,B33,0.0426 KA relative to UGCAUGU
17,B34,0.0318 KA relative to UGCAUGU
